According to PubChem BioAssay (Tox21):
Records with an inconclusive call do not appear. Activity calls are given as the source filed them. Unless noted, calls come from the whole dose curve; as a rule, active = well fitted curve in the direction sought with a large enough effect in the repeat runs; inconclusive = weak or mixed curves; inactive = no such curve, though single readings can be large; an effect the other way counts as inactive or inconclusive.

Experiments:
[1] = qHTS assay to identify aromatase inhibitors - cell viability counter screen (AID 743084);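 note: cells stimulated with testosterone during compound exposure; nearly all actives have a fitted effect of over 55% in size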
[2] = qHTS assay to identify small molecule that activate the aryl hydrocarbon receptor (AhR) signaling pathway - cell viability counter screen (AID 743086);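 note: HepG2 liver cells carrying the AhR DRE luciferase reporter; series mostly up to about 70 µM; nearly all actives have a fitted effect of over 45% in size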
Procedure, shortened: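 Cytotoxicity counter screen: CellTiter-Fluor signal (30 min, 37 C) in 4000 HepG2 cells/well carrying the DRE-luciferase reporter, following 24 h compound exposure at 37 C.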

[3] = target: Peroxisome proliferator-activated receptor gamma (Homo sapiens) (UniProt P37231); assay: qHTS assay to identify small molecule agonists of the peroxisome proliferator-activated receptor gamma (PPARg) signaling pathway (AID 743094; active = well fitted activation curve with a large enough effect in the signal ratio in the repeat runs, not every such curve was filed as active; the % refers to the signal ratio)
Procedure, shortened: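 Cells from the PPARg UAS-bla HEK293H line are plated and incubated 5 h at 37C. Compounds in DMSO are pinned in and left 17 h at 37C. LiveBLAzer B/G substrate is then added for 1 h at room temperature before fluorescence is measured.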

[4] = qHTS assay to identify small molecule antagonists of the peroxisome proliferator-activated receptor gamma (PPARg) signaling pathway - cell viability counter screen (AID 743194); note: nearly all actives have a fitted effect of over 55% in size
Procedure, shortened: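 Viability was measured as CellTiter-Glo luminescence in GeneBLAzer PPARg UAS-bla HEK293H cells. These cells had been exposed 17 h at 37 C to compounds together with rosiglitazone at 50 nM final, with the beta-lactamase readout taken in the same wells.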

[5] = qHTS assay for small molecule agonists of the antioxidant response element (ARE) signaling pathway - cell viability counter screen (AID 743203; calls by dose curve; note: nearly all actives have a fitted effect of over 55% in size)
Procedure, shortened: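 Cytotoxicity was tested in parallel with the ARE reporter screen. ARE-bla HepG2 cells were exposed to compounds for 16 hrs, and viability was taken from CellTiter-Glo luminescence.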

[6] = qHTS assay for small molecule activators of the heat shock response signaling pathway - cell viability counter screen (AID 743209); note: nearly all actives have a fitted effect of over 50% in size
Procedure, shortened: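 Cytotoxicity counter screen run in parallel with the HSE beta-lactamase reporter, using the same wells. HeLa HSE-bla cells received compound for 5 h at 37 C; ATP-based CellTiter-Glo luminescence was measured after 30 min at room temperature.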

[7] = qHTS assay to identify small molecule agonists of the peroxisome proliferator-activated receptor delta (PPARd) signaling pathway - cell viability counter screen (AID 743211); note: nearly all actives have a fitted effect of over 55% in size
Procedure, shortened: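 Multiplexed format: after the 2 h room-temperature LiveBLAzer B/G FRET step, CellTiter-Glo was added to the same wells. Luminescence after 30 min gave cell viability; compound exposure was 17 h at 37C.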

[8] = qHTS assay to identify small molecule antagonists of the peroxisome proliferator-activated receptor delta (PPARd) signaling pathway - cell viability counter screen (AID 743213); note: nearly all actives have a fitted effect of over 50% in size
Procedure, shortened: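 PPARd-bla HEK293H cells were treated with compounds plus agonist L165041 (300 nM final) for 17 h at 37 C. Viability was then read in the same wells by CellTiter-Glo luminescence after 30 min at room temperature.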

[9] = target: Bile acid receptor (Homo sapiens) (UniProt Q96RI1); assay: qHTS assay to identify small molecule antagonists of the farnesoid-X-receptor (FXR) signaling pathway (AID 743217; active = well fitted inhibition curve with a large enough effect in the signal ratio in the repeat runs, not every such curve was filed as active; the % refers to the signal ratio)
Procedure, shortened: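 Cells carrying a UAS-driven beta-lactamase reporter (GeneBLAzer FXR-UAS-bla HEK 293T) were plated and rested 5 h at 37 °C. Compounds in DMSO were added alongside chenodeoxycholic acid agonist at 50 uM final and left 16 h at 37 °C before FRET substrate readout.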

[10] = target: Bile acid receptor (Homo sapiens) (UniProt Q96RI1); assay: qHTS assay to identify small molecule agonists of the farnesoid-X-receptor (FXR) signaling pathway (AID 743220; active = well fitted activation curve with a large enough effect in the signal ratio in the repeat runs, not every such curve was filed as active; the % refers to the signal ratio)
Procedure, shortened: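 FXR-UAS-bla HEK 293T cells carrying a UAS-driven beta-lactamase reporter were plated for 5 h at 37C/5% CO2, then exposed to DMSO-dissolved Tox21 10K compounds for 16 h at 37C. A LiveBLAzer B/G FRET substrate was loaded for 2 h at room temperature before fluorescence reading.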

[11] = qHTS assay to identify small molecule antagonists of the farnesoid-X-receptor (FXR) signaling pathway - cell viability counter screen (AID 743221; active = well fitted cell-killing curve with a large enough effect in the repeat runs, not every such curve was filed as active; note: nearly all actives have a fitted effect of over 50% in size)
Procedure, shortened: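 CellTiter-Glo, 30 min RT, luminescence; same wells as the LiveBLAzer FRET read. Cells: FXR-UAS-bla HEK 293T. Treatment: compound with chenodeoxycholic acid 50 uM final, 16 h at 37 C.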

[12] = target: Vitamin D3 receptor (Homo sapiens) (UniProt P11473); assay: qHTS assay to identify small molecule agonists of the vitamin D receptor (VDR) signaling pathway (AID 743222; calls by dose curve)
Procedure, shortened: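 Cells carrying a VDR-driven beta-lactamase reporter are seeded at 2,000 per well and rested 4 h. Compounds in DMSO are added for 16 h at 37C, and FRET substrate fluorescence is measured after 2 h at room temperature.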

[13] = target: Aryl hydrocarbon receptor (Homo sapiens) (UniProt P35869); assay: qHTS assay to identify small molecule that activate the aryl hydrocarbon receptor (AhR) signaling pathway (AID 743085);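 note: HG2L7.5c1 human HepG2 liver cells with stably integrated DRE-driven firefly reporter; series mostly up to about 70 µM; nearly all actives have a fitted effect of over 15% in size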
Procedure, shortened: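 Reporter assay in engineered HepG2 line HG2L7.5c1, whose plasmid carries twenty dioxin responsive elements upstream of firefly luciferase. Treatment lasted 24 h at 37C; ONE-Glo luminescence gauged induction.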

[14] = target: Peroxisome proliferator-activated receptor delta (Homo sapiens) (UniProt Q03181); assay: qHTS assay to identify small molecule agonists of the peroxisome proliferator-activated receptor delta (PPARd) signaling pathway (AID 743212; calls by dose curve)
Procedure, shortened: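 Beta-lactamase reporter readout: a ratiometric FRET signal from the LiveBLAzer substrate after 2 h at room temperature. Compound exposure at 37 °C in PPARδ-bla HEK293H cells driven by an upstream activator sequence.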

[15] = target: Peroxisome proliferator-activated receptor delta (Homo sapiens) (UniProt Q03181); assay: qHTS assay to identify small molecule antagonists of the peroxisome proliferator-activated receptor delta (PPARd) signaling pathway (AID 743215; active = well fitted inhibition curve with a large enough effect in the signal ratio in the repeat runs, not every such curve was filed as active; the % refers to the signal ratio;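 note: cells stimulated with agonist L165041 at 300 nM final during compound exposure; series mostly up to about 62 µM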)
Procedure, shortened: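 Cells: HEK293H with a UAS-driven beta-lactamase reporter responsive to PPARd. Compounds were co-added with L165041 (300 nM, final) and incubated 17 h at 37 C before a 2 h room-temperature FRET substrate step and fluorescence reading.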

[16] = qHTS assay to identify small molecule agonists of the farnesoid-X-receptor (FXR) signaling pathway - cell viability counter screen (AID 743218); note: nearly all actives have a fitted effect of over 45% in size
Procedure, shortened: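 Cells were seeded, left 5 h at 37 C and 5% CO2, then dosed with compound in DMSO for 16 h. After the beta-lactamase FRET read, CellTiter-Glo was added and luminescence measured 30 min later.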

[17] = target: Vitamin D3 receptor (Homo sapiens) (UniProt P11473); assay: qHTS assay to identify small molecule antagonists of the vitamin D receptor (VDR) signaling pathway (AID 743223; active = well fitted inhibition curve with a large enough effect in the signal ratio in the repeat runs, not every such curve was filed as active; the % refers to the signal ratio)
Procedure, shortened: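 After VDR-bla cells are plated and left 4 h at 37C, DMSO-dissolved compounds and 3 nM (final) calcitriol agonist are added. Incubation continues 16 h at 37C; FRET beta-lactamase substrate then develops 2 h at room temperature.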

[18] = target: Peroxisome proliferator-activated receptor gamma (Homo sapiens) (UniProt P37231); assay: qHTS assay to identify small molecule antagonists of the peroxisome proliferator-activated receptor gamma (PPARg) signaling pathway (AID 743191; calls by dose curve; note: series mostly up to about 63 µM; nearly all actives have a fitted effect of over 30% in size)
Procedure, shortened: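 Beta-lactamase reporter under UAS control in HEK293H PPARg-bla cells; compound treatment 17 h at 37C. Read-out: fluorescence intensity after 1 h room-temperature incubation with LiveBLAzer B/G FRET substrate.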

[19] = qHTS assay for small molecule activators of the heat shock response signaling pathway (AID 743210; active = well fitted activation curve with a large enough effect in the signal ratio in the repeat runs, with a control signal flat, not every such curve was filed as active; the % refers to the signal ratio; note: potency is the fitted concentration of half-maximal effect; for activation: series mostly up to about 63 µM)
Procedure, shortened: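 Compound exposure lasted 5 h at 37 C in HeLa cells carrying a heat-shock-element-driven beta-lactamase reporter. Read-out: fluorescence intensity after 2.5 h room-temperature loading with LiveBLAzer B/G FRET substrate.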

[20] = qHTS assay for small molecule agonists of the antioxidant response element (ARE) signaling pathway (AID 743202; active = well fitted activation curve with a large enough effect in the signal ratio in the repeat runs, not every such curve was filed as active; the % refers to the signal ratio; note: potency is the fitted concentration of half-maximal effect)
Procedure, shortened: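 After 16 hours of compound treatment at 37 C, HepG2 cells with a stably integrated ARE-driven beta-lactamase reporter were loaded 2 hours at room temperature with LiveBLAzer B/G FRET substrate and fluorescence intensity measured.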
% is set by controls: 0 for no effect and ±100 for the full control effect.

Sequence of Vitamin D3 receptor (Homo sapiens) (P11473 whole entry, looked up): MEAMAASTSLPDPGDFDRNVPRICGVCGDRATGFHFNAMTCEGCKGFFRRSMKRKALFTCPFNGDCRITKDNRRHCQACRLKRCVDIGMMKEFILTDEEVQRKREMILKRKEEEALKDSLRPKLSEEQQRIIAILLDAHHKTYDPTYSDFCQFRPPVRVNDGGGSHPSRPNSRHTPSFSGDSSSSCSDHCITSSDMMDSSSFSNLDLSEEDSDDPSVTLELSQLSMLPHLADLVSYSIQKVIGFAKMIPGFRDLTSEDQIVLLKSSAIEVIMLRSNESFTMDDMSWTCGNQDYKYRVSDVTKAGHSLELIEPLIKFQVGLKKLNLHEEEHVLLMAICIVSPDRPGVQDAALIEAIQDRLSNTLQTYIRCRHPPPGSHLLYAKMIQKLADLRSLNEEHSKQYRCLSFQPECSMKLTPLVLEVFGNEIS
Sequence of Peroxisome proliferator-activated receptor delta (Homo sapiens) (Q03181 whole entry, looked up): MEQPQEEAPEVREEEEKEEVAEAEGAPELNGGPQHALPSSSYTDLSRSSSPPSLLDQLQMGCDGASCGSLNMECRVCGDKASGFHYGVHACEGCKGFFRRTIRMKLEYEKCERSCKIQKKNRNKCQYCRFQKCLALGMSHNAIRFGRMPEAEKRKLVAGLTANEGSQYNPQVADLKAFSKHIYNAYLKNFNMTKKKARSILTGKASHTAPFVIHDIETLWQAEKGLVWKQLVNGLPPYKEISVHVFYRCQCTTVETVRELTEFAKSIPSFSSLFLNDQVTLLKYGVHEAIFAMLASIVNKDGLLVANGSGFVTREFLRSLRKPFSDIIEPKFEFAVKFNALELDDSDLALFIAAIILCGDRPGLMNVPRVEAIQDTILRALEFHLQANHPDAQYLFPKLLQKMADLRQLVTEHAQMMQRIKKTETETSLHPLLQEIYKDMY
Sequence of Peroxisome proliferator-activated receptor gamma (Homo sapiens) (P37231 whole entry, looked up): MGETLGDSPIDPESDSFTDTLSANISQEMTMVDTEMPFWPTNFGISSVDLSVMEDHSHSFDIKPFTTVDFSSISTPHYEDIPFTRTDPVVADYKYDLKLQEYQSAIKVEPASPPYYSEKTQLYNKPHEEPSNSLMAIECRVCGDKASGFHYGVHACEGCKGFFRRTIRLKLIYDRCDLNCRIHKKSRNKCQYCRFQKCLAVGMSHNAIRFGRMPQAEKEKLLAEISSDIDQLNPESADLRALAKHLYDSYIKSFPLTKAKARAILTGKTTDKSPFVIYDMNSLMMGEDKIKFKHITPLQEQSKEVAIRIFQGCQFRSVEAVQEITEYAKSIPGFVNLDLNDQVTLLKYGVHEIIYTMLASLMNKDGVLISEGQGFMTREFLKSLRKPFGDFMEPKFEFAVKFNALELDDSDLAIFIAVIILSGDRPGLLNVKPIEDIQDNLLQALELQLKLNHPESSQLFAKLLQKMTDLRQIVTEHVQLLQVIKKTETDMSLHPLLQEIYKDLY
Sequence of Bile acid receptor (Homo sapiens) (Q96RI1 whole entry, looked up): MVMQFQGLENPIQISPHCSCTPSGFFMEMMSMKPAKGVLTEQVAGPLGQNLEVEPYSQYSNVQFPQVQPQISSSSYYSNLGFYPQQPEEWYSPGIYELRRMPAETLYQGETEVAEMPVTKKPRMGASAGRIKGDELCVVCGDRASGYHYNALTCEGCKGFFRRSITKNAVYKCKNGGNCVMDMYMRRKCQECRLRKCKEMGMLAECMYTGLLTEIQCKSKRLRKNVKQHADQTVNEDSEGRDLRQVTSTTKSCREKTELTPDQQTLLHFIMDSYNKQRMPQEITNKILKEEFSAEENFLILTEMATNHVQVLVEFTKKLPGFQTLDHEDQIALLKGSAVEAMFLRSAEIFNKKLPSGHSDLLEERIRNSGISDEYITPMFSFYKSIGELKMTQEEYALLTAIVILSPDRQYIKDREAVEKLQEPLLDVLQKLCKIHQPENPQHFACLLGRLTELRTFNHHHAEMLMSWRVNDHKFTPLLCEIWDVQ
Sequence of Aryl hydrocarbon receptor (Homo sapiens) (P35869 whole entry, looked up): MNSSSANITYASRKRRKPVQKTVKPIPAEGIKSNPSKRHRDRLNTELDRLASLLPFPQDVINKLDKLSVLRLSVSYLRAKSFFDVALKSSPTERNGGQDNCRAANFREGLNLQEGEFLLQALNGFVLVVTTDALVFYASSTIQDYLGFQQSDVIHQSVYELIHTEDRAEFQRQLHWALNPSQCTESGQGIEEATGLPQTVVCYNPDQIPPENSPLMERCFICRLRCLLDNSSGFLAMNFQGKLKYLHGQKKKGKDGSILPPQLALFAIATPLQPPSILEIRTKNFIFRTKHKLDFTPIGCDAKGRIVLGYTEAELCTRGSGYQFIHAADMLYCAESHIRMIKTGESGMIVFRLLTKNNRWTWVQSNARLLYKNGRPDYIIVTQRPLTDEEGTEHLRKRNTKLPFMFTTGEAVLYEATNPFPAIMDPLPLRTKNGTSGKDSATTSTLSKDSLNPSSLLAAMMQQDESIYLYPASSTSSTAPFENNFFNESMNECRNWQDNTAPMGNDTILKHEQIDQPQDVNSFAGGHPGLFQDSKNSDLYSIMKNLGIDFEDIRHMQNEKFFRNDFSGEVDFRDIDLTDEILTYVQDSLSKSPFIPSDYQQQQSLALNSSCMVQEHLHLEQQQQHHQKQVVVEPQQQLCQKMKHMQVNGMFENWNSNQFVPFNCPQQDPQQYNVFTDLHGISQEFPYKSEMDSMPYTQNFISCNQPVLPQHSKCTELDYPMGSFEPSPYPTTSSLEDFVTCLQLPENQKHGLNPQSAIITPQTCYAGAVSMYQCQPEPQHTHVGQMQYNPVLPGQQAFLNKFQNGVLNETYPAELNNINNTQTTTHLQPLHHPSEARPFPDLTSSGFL

Cc1ccc(C)c(N)c1
inactive: Potency [1] | outcome [2] | Potency [3] | Potency [4] | Potency [5] | outcome [6] | Potency [7] | Potency [8] | outcome [9] | outcome [10] | outcome [11] | outcome [12]

O=c1[nH]c(=O)n([C@H]2C[C@H](O)[C@@H](CO)O2)cc1C(F)(F)F
inactive: Potency [1] | Potency [13] | outcome [2] | Potency [4] | Potency [5] | outcome [6] | outcome [14] | Potency [8] | outcome [15] | Potency [16] | outcome [10] | outcome [11] | outcome [17]

FC(F)(F)c1ccccc1
inactive: Potency [1] | outcome [2] | Potency [18] | Potency [4] | Potency [5] | Potency [19] | Potency [7] | Potency [8] | outcome [15] | Potency [16] | outcome [11] | outcome [12] | outcome [17]

O=C1CCN(c2ccccc2)N1
inactive: Potency [1] | outcome [2] | Potency [4] | Potency [20] | outcome [6] | Potency [7] | Potency [8] | outcome [9] | outcome [10] | outcome [11]

O=C(O[C@@H](C(=O)O)[C@@H](OC(=O)c1ccccc1)C(=O)O)c1ccccc1
inactive: Potency [1] | outcome [2] | Potency [3] | Potency [4] | Potency [20] | Potency [5] | outcome [6] | Potency [19] | Potency [7] | Potency [8] | outcome [15] | outcome [11]

CN1CCN(C2=Nc3cc(F)ccc3Cc3ccccc32)CC1
inactive: Potency [1] | Potency [13] | Potency [3] | Potency [18] | Potency [4] | Potency [5] | outcome [6] | Potency [19] | outcome [14] | Potency [8] | outcome [15] | outcome [9] | Potency [16] | outcome [10] | outcome [12] | outcome [17]

COC(=O)c1ccc2cc(C(=O)OC)ccc2c1
inactive: Potency [1] | outcome [2] | Potency [3] | Potency [18] | Potency [4] | Potency [20] | Potency [5] | outcome [6] | Potency [7] | outcome [14] | Potency [16] | outcome [11]

O=C1CCCc2ccccc21
inactive: Potency [1] | outcome [2] | Potency [3] | Potency [4] | Potency [20] | Potency [5] | outcome [6] | Potency [19] | Potency [7] | outcome [14] | Potency [8] | outcome [15] | Potency [16] | outcome [11] | outcome [12] | outcome [17]

CNCCC(Oc1ccccc1OC)c1ccccc1 (stereo not drawn)
inactive: Potency [1] | outcome [2] | Potency [3] | Potency [18] | Potency [4] | Potency [20] | Potency [5] | outcome [6] | Potency [19] | Potency [7] | outcome [14] | Potency [8] | outcome [15] | outcome [9] | Potency [16] | outcome [10] | outcome [11] | outcome [12] | outcome [17]

CCCCNC(=S)NCCCC
active: Potency [19] 23.6 µM
inactive: Potency [1] | Potency [13] | Potency [3] | Potency [18] | Potency [4] | Potency [5] | outcome [6] | Potency [8] | Potency [16] | outcome [11] | outcome [12] | outcome [17]

Cn1cnc2c(F)c(Nc3ccc(Br)cc3Cl)c(C(=O)NOCCO)cc21
inactive: Potency [1] | outcome [2] | Potency [3] | Potency [18] | Potency [4] | Potency [5] | outcome [6] | Potency [19] | Potency [7] | Potency [8] | outcome [15] | outcome [9] | Potency [16] | outcome [10] | outcome [11] | outcome [12] | outcome [17]

NC(Cc1ccc(F)cc1)C(=O)O (stereo not drawn)
inactive: activity change, negative = cytotoxicity [1] -2.35% [at 8.47 µM] | viability change, negative = cytotoxic [2] 2.78% [at 8.47 µM] | activation [3] 0.33% [at 7.08 µM] | ratio activity, negative = inhibition [18] 6.5% [at 5.95 µM] | activity change, negative = cytotoxicity [4] -1.09% [at 5.95 µM] | activation [20] -7.28% [at 8.36 µM] | viability change, negative = cytotoxic [5] -1.52% [at 8.36 µM] | activity change, negative = cytotoxicity [6] -7.91% [at 5.95 µM] | activity change, negative = cytotoxicity [7] -0.221% [at 5.95 µM] | activation [14] 5.3% [at 5.95 µM] | viability change, negative = cytotoxic [8] 5.29% [at 6.26 µM] | ratio activity, negative = inhibition [15] 5.05% [at 6.26 µM] | viability change, negative = cytotoxic [16] 4.49% [at 5.95 µM] | activity change, negative = cytotoxicity [11] -10% [at 5.95 µM] | activation [12] 5.15% [at 6.01 µM] | activity change, negative = inhibition [17] 0.285% [at 6.95 µM]

CCN(O)CC
inactive: Potency [1] | outcome [2] | Potency [3] | Potency [4] | Potency [20] | Potency [5] | outcome [6] | Potency [19] | Potency [7] | outcome [15] | Potency [16] | outcome [11] | outcome [12] | outcome [17]

CN1[C@@H]2CC[C@H]1CC(OC(=O)c1c[nH]c3ccccc13)C2 (stereo partly drawn)
inactive: Potency [1] | Potency [13] | Potency [3] | Potency [18] | Potency [4] | Potency [20] | Potency [5] | outcome [6] | Potency [19] | outcome [14] | Potency [8] | outcome [15] | outcome [9] | outcome [10] | outcome [11]

Cc1cc(S(=O)(=O)O)c(N)cc1Cl
inactive: Potency [1] | outcome [2] | Potency [3] | Potency [18] | Potency [4] | Potency [5] | outcome [6] | Potency [19] | Potency [7] | outcome [14] | Potency [8] | outcome [15] | Potency [16] | outcome [11] | outcome [12]

O=C(C(Cl)Cl)N1CCOC12CCCCC2
active: Potency [20] 34.4 µM
inactive: Potency [13] | outcome [2] | Potency [3] | Potency [4] | Potency [5] | outcome [6] | Potency [7] | outcome [14] | Potency [8] | outcome [9] | Potency [16] | outcome [10] | outcome [11] | outcome [12] | outcome [17]

CCc1cc2cc(OC)c(OC)cc2c(Cc2ccccc2)n1
inactive: Potency [4] | Potency [20] | Potency [5] | outcome [6] | Potency [19] | Potency [7] | outcome [14] | outcome [15] | Potency [16] | outcome [10] | outcome [11] | outcome [12]

Cc1ccccc1C(=O)Nc1ccc(C(=O)N2CCCC(O)c3cc(Cl)ccc32)c(C)c1 (stereo not drawn)
inactive: Potency [1] | Potency [18] | Potency [4] | Potency [20] | Potency [5] | outcome [6] | Potency [19] | Potency [8] | Potency [16] | outcome [10] | outcome [11] | outcome [12]
